Here are results for 19 molecules from PubChem BioAssay (NCATS).

Several values for one entry are separate records, joined by “and”; a condition that tells them apart may be missing. Identical values can stand only once. Records with an inconclusive call do not appear. Where a structure was tested more than once in an assay, its records may differ in their call. Activity calls are given as the source filed them. Unless noted, calls follow the shape of the full dose curve.

For assay [1], the target named is Voltage-gated inwardly rectifying potassium channel KCNH2 (Homo sapiens) (UniProt Q12809). Kind of assay: qHTS Assay for Small Molecule Inhibitors of the Human hERG Channel Activity (AID 588834; active = well fitted inhibition curve with a large enough effect;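 also: lower thallium flux fluorescence means stronger hERG block; nearly all actives have a fitted effect of over 50% in size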; also: potency is read from the fitted curve at half-maximal effect). The method in brief: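 Blockade is seen as reduced FluxOR thallium-flux fluorescence in U2OS cells expressing hERG from a BacMam construct, in Opti-MEM with 2% FCS. Concentration-response data fitted to the Hill equation for AC50.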
Voltage-gated inwardly rectifying potassium channel KCNH2 (Homo sapiens), sequence (Q12809 whole entry, looked up): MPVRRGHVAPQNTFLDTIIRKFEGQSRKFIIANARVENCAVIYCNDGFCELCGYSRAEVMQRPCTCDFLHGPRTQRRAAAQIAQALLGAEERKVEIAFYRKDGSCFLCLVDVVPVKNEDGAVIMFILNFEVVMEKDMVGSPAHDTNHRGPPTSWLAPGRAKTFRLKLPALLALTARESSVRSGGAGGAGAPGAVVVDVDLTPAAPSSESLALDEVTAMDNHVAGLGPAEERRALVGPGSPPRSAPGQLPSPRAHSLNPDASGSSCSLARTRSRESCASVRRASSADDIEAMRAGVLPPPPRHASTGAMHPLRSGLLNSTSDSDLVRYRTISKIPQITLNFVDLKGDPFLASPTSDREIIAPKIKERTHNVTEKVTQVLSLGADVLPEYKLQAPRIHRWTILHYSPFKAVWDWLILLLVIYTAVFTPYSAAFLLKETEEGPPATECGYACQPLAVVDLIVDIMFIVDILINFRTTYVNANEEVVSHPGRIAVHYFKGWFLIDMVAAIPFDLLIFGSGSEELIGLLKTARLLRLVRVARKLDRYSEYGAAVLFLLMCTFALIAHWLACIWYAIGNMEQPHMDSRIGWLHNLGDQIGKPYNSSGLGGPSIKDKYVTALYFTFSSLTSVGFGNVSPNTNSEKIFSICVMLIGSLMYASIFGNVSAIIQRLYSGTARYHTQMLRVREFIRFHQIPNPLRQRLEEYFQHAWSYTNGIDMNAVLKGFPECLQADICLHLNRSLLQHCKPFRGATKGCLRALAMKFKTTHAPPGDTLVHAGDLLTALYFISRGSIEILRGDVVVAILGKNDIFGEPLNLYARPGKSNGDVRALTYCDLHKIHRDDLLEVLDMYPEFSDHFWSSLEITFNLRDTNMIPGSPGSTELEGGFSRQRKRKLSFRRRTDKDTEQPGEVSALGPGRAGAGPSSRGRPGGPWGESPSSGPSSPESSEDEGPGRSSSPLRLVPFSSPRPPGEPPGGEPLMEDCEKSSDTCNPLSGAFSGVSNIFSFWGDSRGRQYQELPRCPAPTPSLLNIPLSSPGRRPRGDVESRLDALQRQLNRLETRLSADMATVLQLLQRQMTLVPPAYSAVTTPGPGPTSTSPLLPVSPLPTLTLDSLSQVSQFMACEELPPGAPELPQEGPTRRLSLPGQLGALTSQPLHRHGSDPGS

The target in assay [2] is Peroxisome proliferator-activated receptor gamma (Homo sapiens) (UniProt P37231). Nature of the assay: qHTS assay for small molecule agonists of peroxisome proliferator-activated receptor gamma signaling (AID 588536; active = well fitted curve in the direction sought with a large enough effect in the signal ratio, with a control signal flat, not every such curve was filed as active; the % refers to the signal ratio;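 also: 0% = DMSO basal wells and 100% = rosiglitazone at 2 µM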). The method in brief:
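PPAR-gamma-UAS-bla HEK293 cells in medium with 1% charcoal/dextran-treated FBS were exposed to compounds for 16 h at 37 C. Beta-lactamase activity was read with CCF4 substrate (405 nm excitation, 460/530 nm emission).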

The target is the same in assay [3]. Nature of the assay: qHTS assay for small molecule antagonists of peroxisome proliferator-activated receptor gamma signaling (AID 588537; active = well fitted inhibition curve with a large enough effect in the signal ratio, with a control signal flat, not every such curve was filed as active; the % refers to the signal ratio; also: potency is read from the fitted curve at half-maximal effect). An outline of the steps: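 Inhibitors of agonist-stimulated UAS-bla reporter activity were sought in HEK293 cells; rosiglitazone (50 nM) defined full signal and DMSO baseline. Curves fitted to Hill model gave IC50 and efficacy.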
(In general: In qHTS, concentration-response curves come from the screen itself.)

The target of assay [4] is Vitamin D3 receptor (Homo sapiens) (UniProt P11473). Nature of the assay: qHTS assay for small molecule antagonists of vitamin D receptor signaling (AID 588541). Also: potency is read from the fitted curve at half-maximal effect. The method in brief: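 Antagonist-mode beta-lactamase reporter assay: HEK293T VDR-UAS-bla cells were exposed to titrated compound alongside 1-alpha,25-dihydroxyvitamin D3 at 3 nM final for 16 h. Values were normalized to the 50 nM agonist control and DMSO basal, with IC50 and efficacy from Hill equation fits.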
Vitamin D3 receptor (Homo sapiens), sequence (P11473 whole entry, looked up): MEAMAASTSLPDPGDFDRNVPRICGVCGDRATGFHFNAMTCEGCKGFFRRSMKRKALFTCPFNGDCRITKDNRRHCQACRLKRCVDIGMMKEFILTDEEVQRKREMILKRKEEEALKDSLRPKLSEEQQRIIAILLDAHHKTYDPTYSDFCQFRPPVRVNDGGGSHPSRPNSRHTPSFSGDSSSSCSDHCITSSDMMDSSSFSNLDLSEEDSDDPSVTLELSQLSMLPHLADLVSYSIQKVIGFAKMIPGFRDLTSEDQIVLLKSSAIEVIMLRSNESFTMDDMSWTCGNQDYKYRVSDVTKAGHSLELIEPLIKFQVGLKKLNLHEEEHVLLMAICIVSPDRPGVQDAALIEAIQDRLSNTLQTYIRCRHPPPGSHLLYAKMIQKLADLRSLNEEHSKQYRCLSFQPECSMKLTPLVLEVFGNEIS

Assay [5] has the same target. Nature of the assay: qHTS assay for small molecule agonists of vitamin D receptor signaling (AID 588543).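 Also: 0% = DMSO basal and 100% = reference agonist control.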 An outline of the steps:
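Measured: β-lactamase reporter activity (CCF4, 405 nm excitation, 460/530 nm emission) in HEK293T VDR-UAS-bla cells after 16 h compound exposure at 37 °C. Normalization against 50 nM 1α,25-dihydroxyvitamin D3 and DMSO; Hill-fit EC50.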

Assay [6] is described as follows: qHTS assay for small molecule agonists of retinoid X receptor alpha signaling (AID 588544). To be noted: HEK293T RXRa-UAS-bla, beta-lactamase reporter, 18 h; 530 nm emission.
Assay [7] addresses Retinoic acid receptor RXR-alpha (Homo sapiens) (UniProt P19793). The description is as above.
In assay [8] the target is Thyroid hormone receptor beta (Homo sapiens) (UniProt P10828). Kind of assay: qHTS assay for small molecule agonists of thyroid hormone receptor beta signaling (AID 588545).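 Also: 0% = DMSO only and 100% = 10 nM T3.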 An outline of the steps:
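TR-UAS-bla GripTite HEK 293 cells (2500/well, medium with 2% charcoal/dextran FBS) were treated in agonist mode for 18 h at 37 C, titrated. Beta-lactamase was read by CCF4 ratio after 2 h; normalized to 10 nM T3 (100%) and DMSO, Hill-fitted for EC50 and efficacy.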

A short description of assay [9]: qHTS assay for small molecule antagonists of retinoid X receptor alpha signaling (AID 588546).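 Also: cells stimulated with 9-cis-retinoic acid as agonist; % is scaled to controls: 0 for no effect and ±100 for the full control effect.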 The note with it: HEK293T RXRa-UAS-bla, beta-lactamase ratio, antagonist mode; measured here: W530 green channel, cytotoxicity proxy. The method in brief:
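Beta-lactamase reporter inhibition, read as CCF4 fluorescence ratio (ex 405, em 460/530 nm) after 2 h at RT. HEK293T UAS-bla cells, 2500/well, were stimulated with 9-cis-RA at 500 or 100 nM final alongside test compound for 18 h at 37 C.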

In assay [10] the target is Thyroid hormone receptor beta (Homo sapiens) (UniProt P10828). Nature of the assay: qHTS assay for small molecule antagonists of thyroid hormone receptor beta signaling (AID 588547; active = well fitted inhibition curve with a large enough effect in the signal ratio, with a control signal flat, not every such curve was filed as active; the % refers to the signal ratio;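 also: cells stimulated with 0.4 nM T3 agonist during compound exposure; series mostly up to about 77 µM; % is scaled to controls: 0 for no effect and ±100 for the full control effect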). The note with it: TR-UAS-bla HEK293, beta-lactamase ratio, antagonist mode, 18 h. An outline of the steps: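 Inhibition of T3-driven (0.4nM final) beta-lactamase reporter activity was measured over 0.59 nM to 92 uM compound after 18 h at 37 C. The cells were GripTite HEK293 TR-UAS-bla in charcoal/dextran-stripped serum, with CCF4 ratio read-out and IC50 from Hill fits.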
Thyroid hormone receptor beta (Homo sapiens), sequence (P10828 whole entry, looked up): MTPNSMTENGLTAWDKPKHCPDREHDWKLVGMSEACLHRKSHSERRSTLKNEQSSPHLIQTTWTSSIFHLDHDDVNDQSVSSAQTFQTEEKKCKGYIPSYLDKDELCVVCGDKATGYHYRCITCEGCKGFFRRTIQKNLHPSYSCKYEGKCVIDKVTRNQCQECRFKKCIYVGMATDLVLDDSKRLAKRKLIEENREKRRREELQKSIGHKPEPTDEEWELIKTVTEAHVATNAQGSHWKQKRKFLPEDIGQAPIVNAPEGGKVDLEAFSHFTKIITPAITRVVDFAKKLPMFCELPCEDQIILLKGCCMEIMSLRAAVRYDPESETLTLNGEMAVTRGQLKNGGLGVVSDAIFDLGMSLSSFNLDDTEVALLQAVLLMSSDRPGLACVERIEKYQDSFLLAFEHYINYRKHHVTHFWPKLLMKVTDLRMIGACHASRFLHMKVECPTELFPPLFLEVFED

Peroxisome proliferator-activated receptor gamma (Homo sapiens), sequence (P37231 whole entry, looked up): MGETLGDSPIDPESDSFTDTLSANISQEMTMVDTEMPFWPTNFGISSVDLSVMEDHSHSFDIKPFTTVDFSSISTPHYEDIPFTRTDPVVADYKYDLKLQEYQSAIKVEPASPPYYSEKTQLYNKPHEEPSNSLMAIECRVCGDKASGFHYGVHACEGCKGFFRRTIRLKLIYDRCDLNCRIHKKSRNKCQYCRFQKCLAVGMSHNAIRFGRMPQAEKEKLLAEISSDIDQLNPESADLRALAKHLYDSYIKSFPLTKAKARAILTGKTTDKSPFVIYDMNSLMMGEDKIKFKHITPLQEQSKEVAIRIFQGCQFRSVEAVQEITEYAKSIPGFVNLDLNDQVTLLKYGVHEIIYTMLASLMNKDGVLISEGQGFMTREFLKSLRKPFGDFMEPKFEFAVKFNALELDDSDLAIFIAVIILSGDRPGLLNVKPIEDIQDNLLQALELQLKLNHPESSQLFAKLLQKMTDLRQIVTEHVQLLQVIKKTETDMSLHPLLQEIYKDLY
Retinoic acid receptor RXR-alpha (Homo sapiens), sequence (P19793 whole entry, looked up): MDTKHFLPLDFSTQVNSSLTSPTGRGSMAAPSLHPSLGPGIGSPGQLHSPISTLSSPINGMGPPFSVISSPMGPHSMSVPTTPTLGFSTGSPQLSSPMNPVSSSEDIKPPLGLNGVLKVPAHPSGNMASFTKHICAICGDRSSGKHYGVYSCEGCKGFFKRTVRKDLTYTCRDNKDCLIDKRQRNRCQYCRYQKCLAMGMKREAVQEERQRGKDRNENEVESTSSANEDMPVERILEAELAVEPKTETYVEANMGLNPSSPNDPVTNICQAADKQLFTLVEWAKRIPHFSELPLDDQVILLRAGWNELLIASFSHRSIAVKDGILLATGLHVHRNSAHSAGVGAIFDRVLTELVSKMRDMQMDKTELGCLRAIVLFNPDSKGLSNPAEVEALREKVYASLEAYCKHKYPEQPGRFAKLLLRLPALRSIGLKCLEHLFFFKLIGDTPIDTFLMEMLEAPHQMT

On to `CCCCCCCCNC(C)C(O)c1ccc(SC(C)C)cc1` (stereo not drawn), for which the Potency in assay [1] was 0.631 µM (active).
With `CCCCCCCCCCCCCCCCO`, the result in assay [2], in assay [5], in assay [7] and in [8] was inactive. Also, the Potency entry in assay [3], in [4] and in assay [1] was “inactive” each time. The max response in assay [6] was 2.95%; in assay [9] it was -10.1%. For the same molecule, the activity change % (negative = inhibition) in assay [10] is 11.7% (inactive).
With `CC1(C)OC[C@@H]2O[C@@]3(C(=O)O)OC(C)(C)O[C@H]3[C@@H]2O1`, the molecule was classed as inactive in assay [2], in [5], in assay [7] and in [8]. The Potency entry in [3], in assay [4] and in assay [1] was “inactive” throughout. In addition, the max response was 0.747% in [6] and -2.62% in assay [9]. In addition, the activity change % (negative = inhibition) in [10] is -3.12% (inactive).
Turning to `C#C[C@]1(O)CC[C@H]2[C@@H]3CCC4=Cc5oncc5C[C@]4(C)[C@H]3CC[C@@]21C`, the molecule was classed as inactive in assay [2], in [5] and in [7]. For the same molecule, the max response in assay [6] was 27%; in assay [9] it was 10.7%. Also, the Potency entry in assay [1] is “inactive”.
With `CCCN(CCC)S(=O)(=O)c1ccc(C(=O)O)cc1`, the outcome in [2], in [5], in [7] and in [8] was inactive. For the same molecule, the Potency result in assay [3], in assay [4] and in [1] was “inactive” in each case. The max response in assay [6] was -13.7% and -10.4%; in [9], -8.2% and -10.3%. Besides, the activity change % (negative = inhibition) in assay [10] was 8.08% (inactive) and 3.53% (inactive).
Turning to `OC[C@H]1O[C@@H]2O[C@H]3[C@H](O)[C@@H](O)[C@@H](O[C@H]4[C@H](O)[C@@H](O)[C@@H](O[C@H]5[C@H](O)[C@@H](O)[C@@H](O[C@H]6[C@H](O)[C@@H](O)[C@@H](O[C@H]7[C@H](O)[C@@H](O)[C@@H](O[C@H]8[C@H](O)[C@@H](O)[C@@H](O[C@H]1[C@H](O)[C@H]2O)O[C@@H]8CO)O[C@@H]7CO)O[C@@H]6CO)O[C@@H]5CO)O[C@@H]4CO)O[C@@H]3CO`, the max response is 2.91% in assay [6] and 2.41% in assay [9]. The molecule was called inactive in assay [7] and in assay [8]. In [10], the activity change % (negative = inhibition) was 2.69% (inactive). Further, the Potency result in [1] was “inactive”.
As for `CN(C)C(=O)Nc1ccc(Cl)c(Cl)c1`, the outcome in assay [2], in [7] and in assay [8] was inactive. Further, the Potency entry in assay [3] and in [1] was “inactive” in each case. Moreover, the figures for the max response in assay [6] and in assay [9] were -0.181% and 0.705%, respectively. Moreover, the activity change % (negative = inhibition) in [10] is -2.96% (inactive).
On to `CCOc1ccc(NC(C)=O)cc1`, for which the call in assay [2], in [5], in [7] and in [8] was inactive. Besides, the Potency result in [3], in assay [4] and in assay [1] was “inactive” throughout. Besides, the max response was 2.99% and -14.4% in assay [6]; -2.9% and -4.43% in [9]. Also, the activity change % (negative = inhibition) in assay [10] is 4.97% (inactive).
`Nc1nc(Cl)nc2c1ncn2[C@@H]1O[C@H](CO)[C@@H](O)[C@@H]1F`: the Potency result in assay [1] was “inactive”.
As for `COc1ccc(C(Cl)=C(c2ccc(OC)cc2)c2ccc(OC)cc2)cc1`, the Potency result in assay [4] and in assay [1] was “inactive” throughout. Also, the result in assay [5], in [7] and in [8] was inactive. In addition, the max response was -9.29% in [6] and -0.236% in [9]. The activity change % (negative = inhibition) in assay [10] is -9.92% (inactive).
As to `Oc1c(Cl)cc(Cl)c(Cl)c1Cc1c(O)c(Cl)cc(Cl)c1Cl`, the Potency result in assay [4] and in [1] was “inactive” each time.
Consider `C/C=C/c1ccc(O)c(OC)c1`, for which the result in assay [2] and in assay [7] was inactive. Moreover, the Potency result in assay [3] and in assay [1] was “inactive” in each case. For the same molecule, the max response was -13.6% and -6.37% in assay [6]; 1.1% and -9.34% in assay [9].
As for `CC[C@H](c1ccc(O)cc1)[C@@H](CC)c1ccc(O)cc1`, the Potency result in [1] is “inactive”.
Take `NCCNc1cccc2ccccc12`: the molecule was called inactive in assay [2], in [5], in [7] and in assay [8]. The Potency is 39.8 µM (active) in [3]; “inactive and 31.6 µM (active)” in assay [4]. For the same molecule, the max response in [6] is 15.9%; in assay [9], 2.26% and -22%. For the same molecule, the activity change % (negative = inhibition) in assay [10] was -5.49% (inactive). Besides, the Potency entry in assay [1] is “inactive”.
`CCCCC(CC)COC(=O)c1ccc(N(C)C)cc1` (stereo not drawn): the molecule was called inactive in assay [2], in assay [5], in assay [7] and in assay [8]. Besides, the Potency result in assay [3] and in [4] was “inactive” throughout. In addition, the max response is -13.5% in [6]; -15.4% and -7.64% in assay [9]. In addition, in [10], the activity change % (negative = inhibition) is -0.537% (inactive) and 3.83% (inactive). For the same molecule, the Potency result in assay [1] was “inactive and 28.2 µM (active)”.
As to `C=C[C@@]1(C)CC(=O)[C@]2(O)[C@@]3(C)[C@@H](O)CCC(C)(C)[C@@H]3[C@H](O)[C@H](OC(C)=O)[C@@]2(C)O1`, the Potency entry in assay [3], in assay [4] and in assay [1] was “inactive” throughout. In addition, the result in assay [5] and in assay [8] was inactive. For the same molecule, in assay [10], the activity change % (negative = inhibition) is 10.4% (inactive).
`CCCCCCCCCCCCCCCC(=O)O`: the molecule was classed as inactive in assay [2], in assay [5], in assay [7] and in [8]. The Potency result in [4] and in [1] was “inactive” in each case. The max response in assay [6] was -15.5%; in assay [9], -11.4%. Further, the activity change % (negative = inhibition) in assay [10] is 13.6% (inactive).
As for `COc1ccc(C(=O)c2ccccc2)c(O)c1`, the result in assay [2] and in assay [8] was inactive. In addition, the Potency entry in assay [3] was “inactive”. In addition, the max response in assay [9] was 4.73% and -13.9%. For the same molecule, the activity change % (negative = inhibition) in assay [10] is -24% (inactive) and 5.53% (inactive). In addition, the Potency in assay [1] was 35.5 µM (active).
As for `COc1cc([C@H]2Oc3cc([C@H]4Oc5cc(O)cc(O)c5C(=O)[C@@H]4O)ccc3O[C@@H]2CO)ccc1O`, the Potency result in assay [4] and in [1] was “inactive” each time. The molecule was called inactive in [5].
